Laboratory results as given in PubChem BioAssay AID1835 (Johns Hopkins Ion Channel Center, 2009).
Screen size: about 2,400 compounds; about 750 (31%) were called active. Some of the results follow. Unmarked numbers belong to inactive results.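 Rule for the calls: active = median signal gain over dofetilide-blocked control wells reaching their mean plus 3 SD, so readout 1 at least 0; inactive = the rest.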

Target: Voltage-gated inwardly rectifying potassium channel KCNH2 (Homo sapiens) (UniProt Q12809)
Sequence (Q12809 whole entry, looked up): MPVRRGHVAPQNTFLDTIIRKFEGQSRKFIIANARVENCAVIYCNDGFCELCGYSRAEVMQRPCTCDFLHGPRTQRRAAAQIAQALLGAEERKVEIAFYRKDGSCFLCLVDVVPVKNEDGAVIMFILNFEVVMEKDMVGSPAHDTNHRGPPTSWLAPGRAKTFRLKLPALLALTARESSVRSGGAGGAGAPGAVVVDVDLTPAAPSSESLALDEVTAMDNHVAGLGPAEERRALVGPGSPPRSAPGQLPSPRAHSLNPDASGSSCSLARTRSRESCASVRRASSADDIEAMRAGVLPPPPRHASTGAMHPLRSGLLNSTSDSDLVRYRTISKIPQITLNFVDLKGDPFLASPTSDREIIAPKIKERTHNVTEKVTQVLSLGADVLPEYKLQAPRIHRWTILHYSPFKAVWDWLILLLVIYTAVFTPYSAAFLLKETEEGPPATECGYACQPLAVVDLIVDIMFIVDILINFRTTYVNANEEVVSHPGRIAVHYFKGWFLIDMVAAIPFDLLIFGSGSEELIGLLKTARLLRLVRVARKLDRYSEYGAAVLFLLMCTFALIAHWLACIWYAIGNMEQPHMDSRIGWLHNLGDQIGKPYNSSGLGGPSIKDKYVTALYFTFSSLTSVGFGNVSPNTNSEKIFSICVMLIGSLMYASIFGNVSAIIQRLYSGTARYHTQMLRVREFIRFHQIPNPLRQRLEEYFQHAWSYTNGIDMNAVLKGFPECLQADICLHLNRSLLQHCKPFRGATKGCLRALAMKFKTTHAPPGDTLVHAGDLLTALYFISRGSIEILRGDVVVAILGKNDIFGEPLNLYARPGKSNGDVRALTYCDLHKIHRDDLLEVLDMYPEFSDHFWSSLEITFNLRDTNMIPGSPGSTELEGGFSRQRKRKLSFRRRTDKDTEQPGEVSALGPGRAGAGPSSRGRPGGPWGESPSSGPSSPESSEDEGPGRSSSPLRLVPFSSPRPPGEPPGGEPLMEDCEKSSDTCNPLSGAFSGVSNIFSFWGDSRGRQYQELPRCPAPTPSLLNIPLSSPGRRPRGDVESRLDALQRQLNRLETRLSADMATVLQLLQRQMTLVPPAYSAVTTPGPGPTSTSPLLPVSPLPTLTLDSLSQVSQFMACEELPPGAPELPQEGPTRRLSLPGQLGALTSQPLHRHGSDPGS
Assay: modulators restoring hERG flux under dofetilide – cell-based, thallium flux, duplicate retest, dofetilide IC70, confirmation (AID 1835)
Conditions: hERG cell line, FluxOR thallium flux, dofetilide-blocked; at 10 µM; hits give high values

Compound | activity increase over dofetilide control, less the hit threshold
CCOCCCn1c(=S)[nH]c2cc(C(=O)NCCOC)ccc2c1=O | -13%
COc1ccc(OCC(=O)Nc2c3c(nn2-c2ccc(OC)cc2)CS(=O)(=O)C3)cc1 | -18%
CC(C)CN(C(=O)COC(=O)CNC(=O)c1ccccc1F)c1c(N)n(Cc2ccccc2)c(=O)[nH]c1=O | -11%
Fc1ccccc1-c1n[nH]c(=S)n1C1CC1 | -4%
COc1cc(NC(=O)c2ccccc2)c(OC)cc1NC(=O)Cc1ccc(Br)cc1 | 12% (active)
COc1ccc(S(=O)(=O)c2snnc2C)cc1 | -2%
O=C(NC(=S)N1CCN(c2c(Cl)cccc2[N+](=O)[O-])CC1)c1cccs1 | 2% (active)
CCOc1ccc(CCNC(=O)Nc2ccccc2C)cc1OCC | -12%
CCOC(=O)N1CCN(c2c(-c3ccc(C)c(C)c3)c(=O)c2=O)CC1 | 1% (active)
O=C(COc1ccc2ccccc2c1)Nc1ccc(Br)cc1C(=O)O | -10%
S=c1nc[nH]c2c1sc1nc(N3CCOCC3)c3c(c12)CCCC3 | 58% (active)
O=C(NC(=S)N1CCN(Cc2ccc3c(c2)OCO3)CC1)c1cccc(Br)c1 | 48% (active)
COc1ccc(Cl)cc1C(=O)NNC(=S)NC(=O)/C=C/c1ccco1 | -4%
O=C(O)COc1ccc(NC(=O)c2ccc3c(c2)C(=O)N(C2CCCCC2)C3=O)cc1 | 4% (active)
CCNC(=O)NC1c2ccccc2CSc2ccccc21 (stereo not drawn) | -19%
CCOC(=O)c1c(CC(C)C)csc1NC(=O)c1ccccc1C(=O)O | -13%
N=c1sccn1CC(=O)Nc1ccccc1Cc1ccccc1 | -7%

Compound | activity increase over dofetilide control, less the hit threshold
CCOC(=O)C1=C(C)NC(=O)NC1c1cccc(OC)c1OCc1ccccc1Cl (stereo not drawn) | -11%
CCCN(CC(=O)Nc1ccccc1C)C(=O)CCl | -13%
O=C(CN1C(=O)CSCC1=O)Nc1ccc2c(c1)OCO2 | -6%
CSc1ccccc1C(=O)NCc1ccc(C)cc1 | -16%
O=C(NNc1nc2c(F)cccc2s1)c1cc(=O)c2ccccc2o1 | 6% (active)
c1ccc(-c2n[nH]c(-c3ccccn3)n2)cc1 | 7% (active)
Cc1nn(C)cc1C(=O)Nc1ccc2c(c1)OCCO2 | -8%
CCSc1nc2c(sc3ccccc32)c(=O)n1C(C)C | 25% (active)
Cn1c(=O)[nH]c(=O)c2c1nc(CN1CCN(c3ccccc3F)CC1)n2CCCc1ccccc1 | -7%
CCN1C(=O)C2(/C(=C(\O)c3ccc4c(c3)OCCO4)C(=O)C(=O)N2CCCOC)c2ccccc21 (stereo not drawn) | -11%
Cc1cc(C(=O)NP(=O)(N2CCOCC2)N2CCOCC2)c(C)n1-c1ccc(Br)cc1 | -13%
COC(=O)c1ccc(NN=Nc2ccc(C)cc2)cc1 | -6%
CN(C1=C(NC(=O)c2ccccc2)C(=O)c2ccccc2C1=O)C1CCS(=O)(=O)C1 (stereo not drawn) | -4%
Nc1nc2n(n1)C1(CCCCC1)C1=C(CCCC1)N2 | -26%
COCCCn1c(=S)[nH]c2sc3c(c2c1=O)CCCC3 | 29% (active)
O=C(CN1CCN(c2ccc(Cl)cc2)CC1)Nc1ccc(F)cc1 | -15%
